Here are results for 40 sequences from the supplement of paper PMC6555819.

This test deals with VDR:RXRa (NR concentration 270 nM, RXRa partner concentration 90 nM). The test is described as follows: PBM binding z-score (relative to random genomic background probes); higher = stronger binding; sequences stand for … in GC…GCGATTGACAGCGTAGAATGAAGG
As for the experimental part:
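Protein-binding microarray (Agilent 4x180K custom design, double-stranded 60-nt probes: 5' GC cap, 34-nt variable region, 24-nt constant primer region; full probe sequence given). Purified or IVT nuclear receptor:RXRα heterodimers (3:1 NR:RXRα, mostly 270:90 nM) or homodimers were incubated for 1 h in PBS with 2% milk and no ligand, then detected with Alexa488 antibodies. Fluorescence from o1-orientation probes (~5 replicates averaged) was converted to z-scores against 500 random hg19 background probes. Variable regions are seed direct-repeat (DR0–DR5) sites, all their single-nucleotide variants and half-site ablations.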
As to ATCTCTAGGTAACCAAGTGCAGTGAATGCCGAAC, the PBM binding z-score is 1.3. TCTGCTAGGTCAACGATGGTCAGCTTATCTGCTA returned a PBM binding z-score of 1.63. Next, CCTCGGAAGACAGAAGGTCAGAGCTGTCCGCTTT: 1.01; CGAACTAGGTCATTGACAGGACAGTAAATAGTAA: 2.34; AGTCAAAGTTCACTAGGAAACGTAAGATTCAGCT: 3.48. Next, ACTAGTTGGTCAGCTGCGGTCACACACAATTCGG: 0.586; AGAATGAGGTTACCAAAGATCAAGGAAACGCTTG: 1.81; GATACAGGGTCAGCGAGAGGCCAGAGTATGGAAA: 3.67. With CATACAGGGTCAGCTAGGTCAGAGTAGGGACGGC the figure was 5.76. For TCTTGTAGATCAAAGGTTTAGAAAGCCGAAGCCT, the PBM binding z-score was determined as 0.314.

Regarding GCTATTAGTTGAAATGGCAACCGAATGATTCTCG, the PBM binding z-score is -0.304. Next, TCAGATAGGTAAAAGGTGAAAGTCGGTGTGGTAA: 0.851; CGTCCAAGGTCAGTAGGTCAGTGAAAGCGACGTG: 3.29.

Consider ACTTACGGGTCAACGTGGTTATAGCACGCGTATA, for which the PBM binding z-score amounted to 4.96. AATACAGGGTCACTAGGCCAGAGGAGGTACGAAT yielded a PBM binding z-score of 4.09. Next, ACTAGCAGTCCAAGTTTGGGTCACTCAAACAAAG: 0.754; ATATGTAGGTTAAGGGTCAATCAGGTTGGTTCGC: 5.61; GGAACGAGGGCATTCGAGTTGAGAGCATGGCGAT: 3.07. Sequence ATATGTAGGTTACATCCGGGTAATTCAGGCTATG registered a PBM binding z-score of 0.536.

GGCACGAGGGCAAGTTGATAGCAGAGTTTGATGG: the PBM binding z-score was 0.599. Next, GCTAGTTGGTCTGTAAAAGGTCACACACCGGTCG: 3.94.

On to CCTAGTTGGACAGGAGGTCACACACCGGATATGA, for which the PBM binding z-score came to 3.69. With GCATGTAGATCAAGGTTAAGAAAGACTAAGCTAA the figure was 0.22; with TCATATAGGTTATACAGGTGAAAGTCGGCATCTA, 2.48; with CCTACAGGGCCAAAAAGGTCATTGATGCCGATAA, 5.62. In the case of ACAGACAGGTGATGAAGGTAACTTAGGCTATCAT, the PBM binding z-score was determined as 0.0593. Next, ATCTCTAGGTAACAAGTTCGGTGAAAGAGAGGAC: 0.955; CCGGACAGGTGAGAAGGTAACTCAGCCTCGATTA: -0.403. With TTAACAAGGTGAAGGTCGTTGATCCCTCTGTAGA the figure was 1.35. Sequence ACTACAGGGTCATCGTAGGCCAGAGTACGCACAG displayed a PBM binding z-score of 5.05.

On to CAAACTAGGTCACGGAGGTCAAAGTCCGTGCGTA, for which the PBM binding z-score came out at 7.92.

On to ACAGACAGGTGATGAAGGTAATTCAGGCTATCAT, for which the PBM binding z-score was 0.0212. Next, CAAACTTGGTCACAGAGGTCAAAGTCCGTGCGTA: 6.59; TAAATGAGGTTATAAGATCAGGGAACGTTGCAAA: 1.1.

With ATAGGTAGGTTAAGGGTCATTCAGGTTGGTTCGC, the PBM binding z-score was found to be 5.65. Next, CCCAGTTGGTCAAGGTCACACACGCTATAGGTAC: 4.58; CGAGCTAGGTCAGAACAGGACAGTGAAGGATGAT: 0.446. Regarding GCAGACAGGTGAAACGCAGATAACTCAGGGTGGC, the PBM binding z-score was -0.407. With AATCGGAGGACAAAGGTCAGAGCTACGCCAGTGA the figure was 3.23; with CAAACTAGGTCACCAGAAGGTCAAAGTCCGCATG, 5.66.
